Measured values taken from PubChem BioAssay (NCI).
Several values for one entry are separate records, joined by “and”; a condition that tells them apart may be missing. Equal values may be shown once. About 83,000 compounds went through this panel and 20% of them were active in at least one assay; those are over-represented in the sample as a whole.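 Compound tested at a single concentration for 48 hours in 96-well plates; a percent growth value below 10 was scored as active.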 Activity calls are given as the source filed them.

Key:
Test in all cases: NCI-60 one-dose screen, 48 h (100 = growth as untreated, 0 = no growth, -100 = all killed)
NCI-H23 lung = conditions: 10 µM
NCI-H226 lung = conditions: 10 µM
NCI-H322M lung = conditions: 10 µM
HOP-62 NSCLC = conditions: 10 µM
NCI-H460 lung = conditions: 10 µM
HOP-92 NSCLC = conditions: 10 µM
NCI-H522 lung = conditions: 10 µM unless noted
A549/ATCC NSCLC = conditions: 10 µM
786-0 renal = conditions: 10 µM
COLO 205 colon = conditions: 10 µM
DU-145 prostate = conditions: 10 µM unless noted
K-562 leukemia = conditions: 10 µM
MALME-3M melanoma = conditions: 10 µM
MDA-MB-231 breast = conditions: 10 µM
RXF 393 renal = conditions: 10 µM unless noted
SF-268 CNS = conditions: 10 µM
SF-295 CNS = conditions: 10 µM
SF-539 CNS = conditions: 10 µM
UACC-257 melanoma = conditions: 10 µM
M14 melanoma = conditions: 10 µM

Row | Compound | growth (NCI-H23 lung) | growth (NCI-H226 lung) | growth (NCI-H322M lung) | growth (HOP-62 NSCLC) | growth (NCI-H460 lung) | growth (HOP-92 NSCLC) | growth (NCI-H522 lung) | growth (A549/ATCC NSCLC) | growth (786-0 renal) | growth (COLO 205 colon) | growth (DU-145 prostate) | growth (K-562 leukemia) | growth (MALME-3M melanoma) | growth (MDA-MB-231 breast) | growth (RXF 393 renal) | growth (SF-268 CNS) | growth (SF-295 CNS) | growth (SF-539 CNS) | growth (UACC-257 melanoma) | growth (M14 melanoma)
1 | CO[C@H](C(=O)[C@@H](O)[C@@H](C)O)[C@@H]1Cc2cc3cc(OC4CC(OC5CC(O)C(O)C(C)O5)C(O)C(C)O4)c(C)c(O)c3c(O)c2C(=O)[C@H]1OC1CC(OC2CC(OC3CC(C)(O)C(O)C(C)O3)C(O)C(C)O2)C(O)C(C)O1 (stereo partly drawn) | -28.9% (active) | 10.8% (inactive) | 5.87% (active) | 7.51% (active) | 2.6% (active) | -1.5% (active) | -44.7% (active) | 2.67% (active) | 2.93% (active) | -67.5% (active) | 24.7% (inactive) | 6.76% (active) | -54.6% (active) | 14.6% (inactive) | 5.86% (active) | 12.3% (inactive) | 19.1% (inactive) | -20.2% (active) | 4.4% (active) | -71.5% (active)
2 | COC(=O)C1=COC(C)C2C[n+]3ccc4c([nH]c5ccccc54)c3CC12 (stereo not drawn) | 103% (inactive) and 88.6% (inactive) | 87.1% (inactive) and 71.2% (inactive) | 107% (inactive) and 95.9% (inactive) | 94.7% (inactive) and 88.3% (inactive) | 113% (inactive) and 95.1% (inactive) | 92.2% (inactive) and 75.9% (inactive) | 99.2% (inactive) and 76.1% (inactive) | 103% (inactive) and 76.7% (inactive) | 102% (inactive) and 107% (inactive) | 106% (inactive) and 99.7% (inactive) | 112% (inactive) and 108% (inactive) | 93.7% (inactive) and 85.2% (inactive) | 105% (inactive) and 93.8% (inactive) | 101% (inactive) and 73.2% (inactive) | 112% (inactive) | 99.1% (inactive) and 96.2% (inactive) | 102% (inactive) and 90.8% (inactive) | 105% (inactive) | 106% (inactive) and 95.1% (inactive) | 107% (inactive) and 94% (inactive)
3 | CC(=O)Nc1cc(C)ccc1C | 95.1% (inactive) | 98.7% (inactive) | 96% (inactive) | 107% (inactive) | 106% (inactive) | 106% (inactive) | 96.1% (inactive) | 100% (inactive) | 106% (inactive) | 102% (inactive) | 112% (inactive) | 102% (inactive) | 92.9% (inactive) | 112% (inactive) | 105% (inactive) | 101% (inactive) | 101% (inactive) | 96.8% (inactive) | 101% (inactive) | 101% (inactive)
4 | OCC1OC(n2cnc3c(=S)nc[nH]c32)C(O)C1O (stereo not drawn) | 104% (inactive) and 71.8% (inactive) | 100% (inactive) and 63.7% (inactive) | 96.5% (inactive) and 62.9% (inactive) | 115% (inactive) and 53.9% (inactive) | 113% (inactive) and 62% (inactive) | 56.6% (inactive) and 61.8% (inactive) | 77.3% (inactive) and 3.94% (active) | 99.6% (inactive) and 101% (inactive) | 100% (inactive) and 35.1% (inactive) | 116% (inactive) and 47.5% (inactive) | 98.4% (inactive) and 51.9% (inactive) | 124% (inactive) and 41.6% (inactive) | 87.3% (inactive) and 53.3% (inactive) | 99.2% (inactive) and 61.9% (inactive) | 98.2% (inactive) and 70.2% (inactive) | 109% (inactive) and 53.9% (inactive) | 101% (inactive) and 41.7% (inactive) | 103% (inactive) and 31.8% (inactive) | 105% (inactive) and 52.7% (inactive) | 126% (inactive) and 32.4% (inactive)
5 | CCN1/C(=C/C=C/C=C/c2sc3ccccc3[n+]2CC)Sc2ccccc21 | -22.8% (active) | 11.8% (inactive) | 5.13% (active) | -29% (active) | -69.7% (active) | -28.3% (active) | -57.6% (active) | -64.5% (active) | -57.6% (active) | -87.7% (active) | -17.2% (active) | -46.4% (active) | -32.8% (active) | 8.54% (active) | -64.4% (active) | -75.4% (active) | -23.8% (active) | -57% (active) | -57.7% (active) | -81.7% (active)
6 | CC[N+](CC)=c1ccc2nc3c(cc(N)c4ccccc43)oc-2c1 | -41.8% (active) | -48% (active) | -46.5% (active) | -69% (active) | -57.4% (active) | -60.3% (active) | -48.4% (active) | -19.4% (active) | -79% (active) | -44.4% (active) | -60% (active) | 1.13% (active) | -60.9% (active) | -71.5% (active) | -23.7% (active) | -54% (active) | -83% (active) | -79.7% (active) | -70.2% (active) | -56.9% (active)
7 | CCCCCCCCCCCCCCCCCCOCC(COP(=O)([O-])OCC[N+](C)(C)C)OC (stereo not drawn) | 89.1% (inactive) | 93.9% (inactive) | 107% (inactive) | 44% (inactive) | 46.4% (inactive) | 59.9% (inactive) | 73% (inactive) | 97.5% (inactive) | 87.6% (inactive) | 2.62% (active) | 129% (inactive) | 104% (inactive) | 80.7% (inactive) | 74.4% (inactive) | 47.2% (inactive) | 79.6% (inactive) | 89.9% (inactive) | 88.8% (inactive) | 95% (inactive) | –
8 | Nc1c2ccccc2nc2ccccc12 | 11.5% (inactive) and 41.9% (inactive) and 38.5% (inactive) | 2.61% (active) and 38.7% (inactive) and 40.4% (inactive) | 12.1% (inactive) and 36.8% (inactive) and 31.9% (inactive) | 11.3% (inactive) and 52.2% (inactive) and 47.3% (inactive) | -11.2% (active) and 2.59% (active) and 12% (inactive) | 69.1% (inactive) and 2.79% (active) | -49% (active) and -11.2% (active) and 30.2% (inactive) | -5.72% (active) and 20.6% (inactive) and 28.6% (inactive) | 25.5% (inactive) and 34.8% (inactive) and 50% (inactive) | -73.8% (active) and 7.85% (active) and 12.6% (inactive) | 16.3% (inactive) and 40.9% (inactive) | 1.31% (active) and 11.9% (inactive) and 27% (inactive) | 5.23% (active) and 42% (inactive) and 34% (inactive) | 25.2% (inactive) and 40.1% (inactive) and 35.4% (inactive) | 8.02% (active) and -6.66% (active) and 44.2% (inactive) | 24.2% (inactive) and 47.3% (inactive) | -24.9% (active) and 25.7% (inactive) and 49.5% (inactive) | 21.7% (inactive) and 23.4% (inactive) and 29.2% (inactive) | -31.3% (active) and 25.4% (inactive) and 53.5% (inactive) | 7.24% (active) and 34.6% (inactive) and 42.3% (inactive)
9 | CSC1SCC2C(=O)N(C)C(C(C)C)C(=O)OCC(NC(=O)c3cnc4ccccc4n3)C(=O)NC(C)C(=O)N(C)C1C(=O)N(C)C(C(C)C)C(=O)OCC(NC(=O)c1cnc3ccccc3n1)C(=O)NC(C)C(=O)N2C (stereo not drawn) | -28.2% (active) | -5.57% (active) | 9.51% (active) | -12.4% (active) | 4.33% (active) | -20.3% (active) | -16.1% (active) | -15.2% (active) | -10.6% (active) | -45.3% (active) | -19.5% (active) | -61.8% (active) | -23.1% (active) | -8.05% (active) | -0.0463% (active) | -2.43% (active) | -22.3% (active) | -52.9% (active) | -13.6% (active) | –
10 | Clc1ccc(/C=C/c2ccccn2)c(Cl)c1 | 93.7% (inactive) | 97.1% (inactive) | 85.5% (inactive) | 96.2% (inactive) | 95.2% (inactive) | 84% (inactive) | 81.2% (inactive) | 90% (inactive) | 105% (inactive) | 94.7% (inactive) | 116% (inactive) | 93.6% (inactive) | 102% (inactive) | 85.5% (inactive) | 108% (inactive) | 99% (inactive) | 94.5% (inactive) | 89.3% (inactive) | 99.7% (inactive) | 106% (inactive)
11 | O=C(/C=C/c1ccccn1)c1ccccc1 | 83.8% (inactive) | 86.1% (inactive) | 88.8% (inactive) | 93.8% (inactive) | 26.5% (inactive) | 78.3% (inactive) | -75.6% (active) | 76.3% (inactive) | 15.6% (inactive) | 32% (inactive) | 60.5% (inactive) | 14% (inactive) | 91% (inactive) | 90.2% (inactive) | 90.6% (inactive) | 85.4% (inactive) | 87.5% (inactive) | 68.5% (inactive) | 72.9% (inactive) | 42.1% (inactive)
12 | Nc1ccc2cc3ccc(N)cc3nc2c1 | 101% (inactive) and 3.42% (active) | 87% (inactive) and -2.76% (active) | -7.06% (active) | 6.72% (active) | 102% (inactive) and 0.17% (active) | 96.7% (inactive) and -1.28% (active) | -50.9% (active) | 84.3% (inactive) and 2.08% (active) | 113% (inactive) and 43.8% (inactive) | 109% (inactive) and -39.2% (active) | 112% (inactive) and 24.3% (inactive) | 9.74% (active) | 107% (inactive) and -50.9% (active) | 97% (inactive) and 18.4% (inactive) | 127% (inactive) and 8.54% (active) | 115% (inactive) and 18.5% (inactive) | 114% (inactive) and 14.4% (inactive) | 107% (inactive) and 21% (inactive) | 107% (inactive) and -17.1% (active) | 107% (inactive) and 12.6% (inactive)
